Results: the supplement of paper PMC8728848
About 410 targets per protein were measured; listed, in parts, are those with the strongest signals and a random draw of the rest.

Legend:
Test in all cases: glycan array binding signal (z-score within array); higher = stronger binding
Conditions in all cases: glycan notation: IUPAC condensed, linker removed
Fuc(a1-2)[Gal(a1-3)]Gal = target: Fuc(a1-2)[Gal(a1-3)]Gal
Procedure, shortened: (§1)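 Glycan array binding is given as a within-array Z-score, which can be read as non-binding when negative. The arrays, 3228 of them, came from the Consortium for Functional Glycomics database and were retained only where the protein sequence was available. Z-scores were averaged across arrays of the same protein sequence at different concentrations or buffers and across linkers.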

[1] = target: Fuc(a1-2)[Gal(a1-4)]Gal(b1-4)GlcNAc
Procedure, shortened: as §1

[2] = target: Fuc(a1-2)[GalNAc(a1-3)]Gal(b1-3)GlcNAc
Procedure, shortened: as §1

[3] = target: Fuc(a1-3)[Gal(b1-4)]GlcNAc(b1-4)Gal(b1-4)[Fuc(a1-3)]GlcNAc(b1-4)Gal(b1-4)[Fuc(a1-3)]GlcNAc
Procedure, shortened: as §1

Gal(a1-3)Gal(b1-4)Glc = target: Gal(a1-3)Gal(b1-4)Glc
Procedure, shortened: as §1

Gal(a1-4)Gal(b1-4)GlcNAc = target: Gal(a1-4)Gal(b1-4)GlcNAc
Procedure, shortened: as §1

[4] = target: Gal(b1-3)[Fuc(a1-4)]GlcNAc
Procedure, shortened: as §1

[5] = target: Gal(b1-3)[GlcNAc(b1-6)]GalNAc
Procedure, shortened: as §1

GalNAc(b1-3)GalNAc = target: GalNAc(b1-3)GalNAc
Procedure, shortened: as §1

GalNAc(b1-4)GlcNAc = target: GalNAc(b1-4)GlcNAc
Procedure, shortened: as §1

GlcNAc(b1-3)Gal = target: GlcNAc(b1-3)Gal
Procedure, shortened: as §1

GlcNAc(b1-3)GalNAc = target: GlcNAc(b1-3)GalNAc
Procedure, shortened: as §1

[6] = target: GlcNAc(b1-3)[GlcNAc(b1-6)]Gal(b1-4)GlcNAc
Procedure, shortened: as §1

Neu5Ac(a2-3)Gal(b1-4)Glc = target: Neu5Ac(a2-3)Gal(b1-4)Glc
Procedure, shortened: as §1

[7] = target: Neu5Ac(a2-3)Gal(b1-4)GlcNAc(b1-3)Gal(b1-4)GlcNAc
Procedure, shortened: as §1

[8] = target: Neu5Ac(a2-3)Gal(b1-4)GlcNAc(b1-3)Gal(b1-4)[Fuc(a1-3)]GlcNAc
Procedure, shortened: as §1

Neu5Ac(b1-6)GalNAc = target: Neu5Ac(b1-6)GalNAc
Procedure, shortened: as §1

B1: F17bG (Escherichia coli), Q47200 (protein)
chain: MTNFYKVFLAVFILVCCNISHAVVSFIGSTENDVGPSQGSYSSTHAMDNLPFVYNTGYNIGYQNANVWRIGGGFCVGLDGKVDLPVVGSLDGQSIYGLTEEVGLLIWMGDTNYSRGTAMSGNSWENVFSGWCVGNYLSTQGLSVHVRPVILKRNSSAQYSVQKTSIGSIRMRPYNGSSAGSVQTTVNFSLNPFTLNDTVTSCRLLTPSAVNVSLAAISAGQLPSSGDEVVAGTTSLKLQCDAGVTVWATLTDATTPSNRSDILTLTGASTATGVGLRIYKNTDSTPLKFGPDSPVKGNENQWQLSTGTETSPSVRLYVKYVNTGEGINPGTVNGISTFTFSYQ
Fuc(a1-2)[Gal(a1-3)]Gal
  glycan array binding signal (z-score): -0.551
[1]
  glycan array binding signal (z-score): -0.657
[2]
  glycan array binding signal (z-score): -0.567
[3]
  glycan array binding signal (z-score): -0.507
Gal(a1-3)Gal(b1-4)Glc
  glycan array binding signal (z-score): -0.565
Gal(a1-4)Gal(b1-4)GlcNAc
  glycan array binding signal (z-score): -0.527
[4]
  glycan array binding signal (z-score): -0.578
[5]
  glycan array binding signal (z-score): 1.08
GalNAc(b1-3)GalNAc
  glycan array binding signal (z-score): 4.47
GalNAc(b1-4)GlcNAc
  glycan array binding signal (z-score): -0.391
GlcNAc(b1-3)Gal
  glycan array binding signal (z-score): 4.21
GlcNAc(b1-3)GalNAc
  glycan array binding signal (z-score): 3.86
[6]
  glycan array binding signal (z-score): 5.83
Neu5Ac(a2-3)Gal(b1-4)Glc
  glycan array binding signal (z-score): -0.498
[7]
  glycan array binding signal (z-score): 0.462
[8]
  glycan array binding signal (z-score): 0.05
Neu5Ac(b1-6)GalNAc
  glycan array binding signal (z-score): -0.298
